In the library only some 4% were active in any assay of this set; here they are far more common.
tim10-1 inh: growth inhibitors of tim10-1 mutant yeast; S. cerevisiae tim10-1 ts strain growth, BacTiter-Glo, 24 h; inhibition, % at 20 µM; 330,000 tested, 2.2% active; AID 463190;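 active = inhibition of at least 40%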;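 note: mutant grown at 25 °C; 0% = DMSO wells with yeast and 100% = wells holding no yeast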
NLRP3 yeast inh: blocks the NALP3 inflammasome reconstituted in yeast; 330,000 tested, 0.39% active; Yeast reconstituted NLRP3/ASC/caspase-1, beta-gal luminescence, 24 h; inhibition, % at 10 µM;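 active = inhibition of 50% or more; inactive = inhibition below 50%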;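 note: plate controls were induced DMSO wells for no effect and uninduced yeast grown without galactose for full effect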
TIM10 inh: TIM10 yeast growth inhibition; S. cerevisiae TIM10 strain growth, BacTiter-Glo luminescence, 24 h; inhibition, % at 10 µM; 330,000 tested, 1.4% active; AID 463195;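 active = inhibition of 40% or more at the single tested concentration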;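 note: wild-type TIM10 isogenic control strain grown at permissive 25 °C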
tim23-1 inh: inhibits growth of tim23-1 mutant yeast; inhibition, % at 20 µM; 330,000 tested, 1.3% active; AID 463212; S. cerevisiae tim23-1 growth, BacTiter-Glo luminescence, 24 h;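 active = growth inhibition of the mutant yeast at or above 50%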;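 note: temperature-sensitive mutant grown at 25 °C; plate controls were DMSO-treated mutant yeast for no effect and medium wells lacking yeast for full effect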
NALP1 inh: NALP1 inhibition. S. cerevisiae NALP1/ASC/caspase-1 growth, X-gal OD620, 72 h. inhibition, % at 10 µM. 280,000 tested, 0.61% active; in the data active = inhibition mostly above about 24%, no sharp cut-off; inactive = mostly below about 32%
tim10-1 conf: confirmation of tim10-1 mutant yeast growth inhibitors; 7,400 tested, 56% active; inhibition, % at 20 µM; shares compounds with tim10-1 inh; S. cerevisiae tim10-1 ts strain growth, BacTiter-Glo, 24 h; AID 463213;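 active = inhibition of yeast growth at or above a set limit in either of two repeat tests at 20 µM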;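 note: tim10-1 mutant grown at permissive 25 °C to find synthetic lethal compounds; 0% = DMSO yeast wells and 100% = medium wells without yeast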
Active calls of the source: *; . = no result shown.

SMILES	tim10-1 inh	NLRP3 yeast inh	TIM10 inh	tim23-1 inh	NALP1 inh	tim10-1 conf
CCOc1ccc(CN(C)C(=O)[C@H](C)NC(=O)c2ccco2)cc1OC	4	1	12	12	7	.
CC(=O)Nc1ccc(S(=O)(=O)Nc2ccc(-n3cnnn3)cc2)cc1	-5	13	6	5	.	.
O=S(=O)(c1ccc(-c2cn3ccccc3n2)cc1)N1CCOCC1	26	-13	11	27	-14	.
CCc1ccc(-c2cc3c(=O)n(CC(=O)NCCCN4CCC(Cc5ccccc5)CC4)nc(C)n3n2)cc1	53*	2	-38	36	11	-80
NS(=O)(=O)c1ccc2nc(NC(=O)Nc3ccc(F)cc3)sc2c1	6	11	-11	8	28	.
Nc1ccc(S(=O)(=O)c2ccccc2)nc1	-8	-1	1	-3	-1	.
Cc1cc(C(=O)CN2C(=O)C(=O)N(CC(C)C)C2=O)c(C)n1C1CC1	2	18	8	39	.	.
CC(CNC(=O)COc1ccccc1)OC(=O)Nc1ccc(Cl)c(Cl)c1 (stereo not given)	50*	25	33	41	28	43*
Cc1cc2ccccn2c1C(=O)c1cccc([N+](=O)[O-])c1	10	11	-7	28	7	.
COc1ccccc1N=Cc1nc(-c2ccccc2)oc1OC(C)=O	52*	-10	32	45	3	26
COc1ccc2cnn(-c3ccc(OC(F)(F)Cl)cc3)c(=O)c2c1OC	4	20	20	12	17	.
N#Cc1c(-c2ccccc2)cc(C2CC2)nc1N	42*	-37	10	19	-10	13
Cc1ccc(-c2csc(N(CCO)CCCn3c(C(F)(F)F)nc4ccccc43)n2)cc1	44*	9	-11	-5	7	15
COC(=O)CN(C)C(=O)c1ccc2nc(Cc3cccc(Cl)c3)oc2c1	-13	28	1	4	20	.
CCOCCCN(C(=O)c1snc(C(N)=O)c1N)C(C(=O)NCCC(C)C)c1ccc(Cl)cc1 (stereo not given)	11	3	10	16	6	.
CCOC(=O)c1nnc(-c2cccs2)nc1Oc1ccc(Cl)cc1	27	15	19	49	-23	.
O=C(CNC(=O)C1COc2ccccc2O1)N/N=C\c1ccc(Br)cc1 (stereo not given)	60*	14	33	46	14	24
CCOC(=O)c1c(N)sc(C(=O)OCCOC)c1C	4	21	-5	19	13	.
O=C1C(=O)N(CCCN2CCOCC2)C(c2ccc([N+](=O)[O-])cc2)/C1=C(/O)c1ccc2c(c1)OCO2 (stereo not given)	-12	4	0	0	14	.
CSc1ccccc1C(=O)NC1CCCN(c2ccc(C(F)(F)F)cn2)C1 (stereo not given)	43*	21	-7	24	-17	3
COc1ccc(C)cc1NC(=O)NCCC1=CCCCC1	43*	-12	38	41	18	31*
Cc1ccc(O)c(C(=O)CC(=O)c2ccc(Cl)cc2)c1	.	.	.	.	-15	.
COC(=O)c1ccc(NS(=O)(=O)c2ccc(SC)cc2)cc1	40*	29	13	31	.	21
CCOC(=O)Cc1csc2nc3sc(C)c(C)c3c(=O)n12	43*	-1	-6	17	36	13
Cc1cccc(/C=C2\CS/C(=C\c3cccc(C)c3)C2=O)c1	44*	15	24	49	-7	36*
SMILES	tim10-1 inh	NLRP3 yeast inh	TIM10 inh	tim23-1 inh	NALP1 inh	tim10-1 conf
Oc1cccc(Oc2ncc(C(F)(F)F)cc2Cl)c1	49*	1	24	13	-17	40*
COc1ccc(C(=O)NC(=O)COC(=O)C2CC2C)cc1 (stereo not given)	-5	-23	-8	-5	.	.
CCOC(=O)c1nnn(-c2ccccc2)c1C	10	17	7	11	15	.
CC(=O)c1ccccc1C(=O)N1CCCC(C(=O)c2ccc(C(F)(F)F)cc2)C1 (stereo not given)	-2	9	-3	-6	-9	.
O=C(NCc1ccco1)c1ccccc1F	20	8	8	-1	7	.
COc1cccc(Cl)c1NC(=O)N1CCc2c([nH]c3ccccc23)C1C(F)(F)F (stereo not given)	15	13	14	15	-2	.
Cc1sc(N/N=C/c2ccco2)nc1-c1ccccc1	43*	26	37	24	27	20

Screens (PubChem BioAssay)
